Several values for one entry are separate records, joined by “and”; a condition that tells them apart may be missing. Identical values can stand only once. Hit rate of the full screen: of about 350,000 compounds, about 31,000 (8.9%) were called active. Another 15% or so got no clear call; they are omitted. Calls come from the whole dose curve; as a rule, active = well fitted inhibition curve with a large enough effect; inconclusive = small, poorly fitted or top-dose-only effect; inactive = no such curve, though single readings can be large or run the other way. This excerpt belongs to a sample that is enriched for actives. Some structures have more than one record in an assay (separate samples or runs), and their calls can disagree.
Target: Histone-lysine N-methyltransferase EHMT2 (Homo sapiens) (UniProt Q96KQ7)
Sequence (Q96KQ7 913-1193 limits assumed): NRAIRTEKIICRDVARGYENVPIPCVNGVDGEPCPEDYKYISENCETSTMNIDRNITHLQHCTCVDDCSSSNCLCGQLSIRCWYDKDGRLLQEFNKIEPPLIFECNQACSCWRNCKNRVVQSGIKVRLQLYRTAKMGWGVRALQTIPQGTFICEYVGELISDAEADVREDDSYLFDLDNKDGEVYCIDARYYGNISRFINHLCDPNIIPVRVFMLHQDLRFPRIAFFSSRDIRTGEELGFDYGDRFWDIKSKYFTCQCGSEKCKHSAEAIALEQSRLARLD
Assay: qHTS Assay for Inhibitors of Histone Lysine Methyltransferase G9a; note: nearly all actives have a fitted effect of over 75% in size
Conditions: G9a H3K9 monomethylation, AlphaScreen, 2 h; series mostly up to 59 µM; activity, negative = inhibition: at the top concentration
Method in brief: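 Quantitative HTS format: methyltransferase activity on a biotin-tagged H3K9 peptide is measured by AlphaScreen, using a rabbit anti-monomethyl-H3K9 antibody with streptavidin donor and anti-IgG acceptor beads. Final levels are 20 nM enzyme, 500 nM peptide, 20 uM SAM; 2 h RT.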
% is set by controls: 0 for no effect and ±100 for the full control effect; potency is the fitted concentration of half-maximal effect.

Compound | activity, negative = inhibition | Potency
CC(C)CCNC(=O)CSc1nc2ccccc2nc1Cc1ccc(Cl)cc1 | 14.1% (inactive) | –
O=C(Nc1ccc(OC(F)(F)F)cc1)C1CCCN(S(=O)(=O)c2ccc(Br)s2)C1 (stereo not given) | 14.2% (inactive) | –
Cc1cccc(OCCC(=O)OCc2csc(CC(=O)Nc3ccccc3C)n2)c1 | -6.68% [at 12.7 µM] (inactive) | –
CCCCn1c(N)c(N(Cc2ccccc2OC)C(=O)COc2cc(C)ccc2Cl)c(=O)[nH]c1=O | -35.7% [at 102 µM] (inactive) | –
Cc1ccc(CCNC(=O)c2ccc3c(c2)nc2n3CCC(C)C2)cc1 (stereo not given) | 7.37% (inactive) | –
Cc1[nH][nH]c(=O)c1N=Nc1ccccc1 | – | 50.1 µM (active)
CCOc1ccc(N(CC)S(=O)(=O)N2CCCC(C(=O)NCc3ccc(Cl)cc3)C2)cc1 (stereo not given) | 3.08% (inactive) | –
CCC(=O)c1cc(F)ccc1OCC(=O)Nc1ccc2c(c1)OCCO2 | -5.64% [at 12.7 µM] (inactive) | –
O=C(c1ccc(Oc2ccc(Cl)cc2)c([N+](=O)[O-])c1)N1CCCC1 | -2.93% [at 102 µM] (inactive) | –
CC(=O)Cc1nsc(NC(=O)c2ccc(Cl)cc2Cl)n1 | -27.6% [at 102 µM] (inactive) | –
COc1ccc(C(CC(=O)Nc2ccc(C)cc2)NC(=O)C(F)(F)F)cc1 (stereo not given) | – | 79.4 µM (active)
COCCOC(=O)C1=C(C)NC(=O)NC1c1ccc(Cl)cc1 (stereo not given) | 20.2% (inactive) | –
Cc1cc(C)n(CCNS(=O)(=O)c2ccc(Cl)cc2)n1 | -7.54% [at 0.501 µM] (inactive) | –
COc1ccc(-n2cnc3cc(NCc4ccco4)ccc32)cc1 | – | 44.7 µM (active)
Cc1nn(Cc2ccccc2)c(C)c1CNC(=O)c1ccc(F)c(S(=O)(=O)N2CCOCC2)c1 | -14.2% [at 12.7 µM] (inactive) | –
N#Cc1ccccc1Cn1cnc2nc3c(cc2c1=O)CCCC3 | -5.6% (inactive) | –
Cc1sc2ncnc(SCC(=O)Nc3ccc(CN4CCCC4)cc3)c2c1C | 10.2% [at 12.7 µM] (inactive) | –
CCc1ccc(NC(=O)Cn2nnc(C(=O)NCc3ccc4c(c3)OCO4)c2N)cc1 | 30.7% [at 102 µM] (inactive) | –
COCC(C)NS(=O)(=O)c1ccc(N2CCCCS2(=O)=O)cc1 (stereo not given) | 7.99% (inactive) | –
CC1CCN(c2oc(-c3ccccc3F)nc2C#N)CC1 | – | 7.94 µM (active)
O=C(CSc1nnc(-c2ccccc2F)o1)Nc1cccc(C(F)(F)F)c1 | -0.739% (inactive) | –
COc1ccc(Nc2cc(Cl)ccc2C(=O)O)cn1 | – | 2.24 µM (active)
COC(=O)Cc1[nH]n(-c2nc3ccccc3s2)c(=O)c1C(C)=Nc1ccc(OC)cc1 | – | 2.82 µM (active)
CCCn1c(C)cc(/C=C(\C#N)C(=O)OCC(=O)N(C)c2c(N)n(Cc3ccccc3)c(=O)[nH]c2=O)c1C | -50.7% [at 102 µM] (inactive) | –

Compound | activity, negative = inhibition | Potency
CCc1ccc(NC(=O)N2CCc3ccccc3C2)cc1 | 36.1% [at 102 µM] (inactive) | –
COc1ccc(CNC(=O)c2cc3c(s2)-c2ccccc2OC3)cc1 | -3.7% (inactive) | –
CN(C(=O)CSc1nnc(-c2ccc(C(C)(C)C)cc2)n1C)C1CCS(=O)(=O)C1 (stereo not given) | 1.39% [at 12.7 µM] (inactive) | –
COc1ccc(CCNC(=O)CCCCCNC(=O)N2CCn3c2nc2ccccc23)cc1OC | 50.3% [at 102 µM] (inactive) | –
COc1ccc2oc(C(=O)OCC(=O)N(CC(C)C)c3c(N)n(Cc4ccccc4)c(=O)[nH]c3=O)c(C)c2c1 | – | 39.8 µM (active)
COc1ccc(CCN2C(=O)c3oc4cc(C)cc(C)c4c(=O)c3C2c2ccccc2F)cc1OC (stereo not given) | 5.08% (inactive) | –
Cc1ccc(C(=O)C(C)OC(=O)Cc2n[nH]c(=O)c3ccccc23)cc1C (stereo not given) | 13.1% [at 2.33 µM] (inactive) | –
CC(Oc1cccc(Cl)c1)C(=O)Nc1ccc(S(=O)(=O)Nc2ncccn2)cc1 (stereo not given) | – | 35.5 µM (active)
CCc1ccc(OCC(=O)N(Cc2ccccc2)C2CCS(=O)(=O)C2)cc1 (stereo not given) | 21.1% [at 102 µM] (inactive) | –
COCCNC(=S)Nc1cc(S(=O)(=O)N2CCOCC2)ccc1N1CCCCC1 | – | 2 µM (active)
Cc1ccc(Cl)cc1NC(=O)CN1CCN(S(=O)(=O)N2CCOCC2)CC1 | 1.26% [at 102 µM] (inactive) | –
Cc1ccc(S(=O)(=O)N2CCN(C(=O)c3ccccc3-c3nc4ccccc4s3)CC2)c(C)c1 | -36.1% [at 102 µM] (inactive) | –
CC(Sc1nnc(C2CC2)n1C1CC1)C(=O)Nc1ccc(C(N)=O)cc1 (stereo not given) | -5.65% [at 2.33 µM] (inactive) | –
Cc1ccccc1CNC(=O)C1CCCN(S(=O)(=O)N(C)c2ccc(F)cc2)C1 (stereo not given) | -0.195% (inactive) | –
Cc1cc(NC(=O)CCN2CCN(Cc3ccccc3)CC2)ccc1Br | – | 44.7 µM (active)
COC(=O)/C=C\C(=O)Nc1cccc([N+](=O)[O-])c1 | – | 1.41 µM (active)
O=C(NC1CCN(Cc2ccccc2)CC1)c1ccc(Cn2c(=O)c3ccccc3n(Cc3cccc(F)c3)c2=O)cc1 | 5.83% (inactive) | –
Cc1cccc(-c2oc3ccc(-c4ccc5c(c4)OCO5)cc3c2C#Cc2cncn2C)c1 | 7.97% [at 0.501 µM] (inactive) | –
CC(=O)c1ccc(NC(=O)C2CCCN2S(=O)(=O)c2cccs2)cc1 (stereo not given) | 1.13% [at 102 µM] (inactive) | –
COc1ccc(C2CC(=O)Oc3ccc(C(C)(C)C)cc32)cc1 (stereo not given) | – | inactive and 44.7 µM (active)
CNC(=S)NNC(=O)c1ccc(N(C)C)cc1 | -38.7% [at 102 µM] (inactive) | –
C=Cc1ccc(Cn2c(C(=O)OC)cc3sc(C)cc32)cc1 | 62.5% (inactive) | –
Cc1nc2nc(SCC(=O)c3ccccc3)[nH]c2cc1Br | -7.31% [at 102 µM] (inactive) | –
N#Cc1ccc(C2N=C(c3ccccc3)NO2)cc1 (stereo not given) | 13.3% [at 102 µM] (inactive) | –

Compound | activity, negative = inhibition | Potency
CCOC(=O)CNC(=O)/C(=C\c1ccc(F)cc1)NC(=O)c1ccccc1 | 24.9% [at 12.7 µM] (inactive) | –
O=C(Nc1nc2cc3c(cc2s1)OCCO3)c1cccc(S(=O)(=O)N2CCOCC2)c1 | 41.1% [at 102 µM] (inactive) | –
CC(CCO)Nc1nc2c([nH]1)c(=O)n(C)c(=O)n2C (stereo not given) | -11% (inactive) | –
COc1ccc(-c2noc(-c3ccc(N4CCN(c5ccccc5)CC4)c([N+](=O)[O-])c3)n2)cc1OC | -34.5% (inactive) | –
CCC(=O)N1CCc2cc(S(=O)(=O)NCCC(=O)Nc3cccc(C)c3C)ccc21 | -36.9% (inactive) | –
Cc1nn(CC(=O)N2CCN(c3cccc(C(F)(F)F)c3)CC2)c(=O)c2cc3sccc3n12 | -1.49% (inactive) | –
COc1ccc(N2CCN(C(=S)Nc3ccc(S(N)(=O)=O)cc3)CC2)cc1 | – | 8.91 µM (active)
CCNS(=O)(=O)c1cc(-c2nnc(Nc3cccc(C(F)(F)F)c3)c3ccccc23)ccc1C | -24.3% (inactive) | –
Cc1cc(C)c(S(=O)(=O)N(C)CC(=O)NCC2CCCO2)c(C)c1 (stereo not given) | 24.8% [at 102 µM] (inactive) | –
Cc1cc(C)cc(NC(=O)COc2coc(CN3CCN(c4ccccc4)CC3)cc2=O)c1 | -10.4% [at 102 µM] (inactive) | –
COc1ccc(-c2onc(C)c2C)cc1S(=O)(=O)NCc1cccs1 | 1.71% (inactive) | –
O=C(COC(=O)Cn1[nH]c(=O)c2ccccc2c1=O)Nc1c(Cl)cccc1C(F)(F)F | 2.11% [at 0.501 µM] (inactive) | –
O=C(OCC(=O)N1CCc2ccccc21)C1CCCN1S(=O)(=O)c1ccc(Cl)cc1 (stereo not given) | 0.8% [at 2.33 µM] (inactive) | –
Cc1ccccc1-n1c(=O)c2ccccc2n(Cc2ccc(F)cc2)c1=O | 3.97% (inactive) | –
CCCOc1cccc(C(=O)Nc2cccc(NC(=O)c3ccc(C(C)(C)C)cc3)c2)c1 | -0.125% (inactive) | –
COc1ccc(-c2noc(CCC(=O)N(C)c3ccccc3C)n2)cc1 | 7.21% (inactive) | –
O=C1CSC(c2cccc(F)c2)N1c1ccccc1F (stereo not given) | -5.4% [at 12.7 µM] (inactive) | –
COc1ccc(C2CC(c3ccc(C)cc3)Nc3nc(N)nn32)cc1 (stereo not given) | 0.965% [at 102 µM] (inactive) | –
COc1ccc([C@H]2CC(=O)C=C(c3ccc(C)cc3)C2)cc1 | -2.52% [at 0.501 µM] (inactive) | –
O=C(CNS(=O)(=O)c1ccc2ccccc2c1)Nc1ccc(F)c(F)c1F | 2.41% [at 12.7 µM] (inactive) | –
O=C(Nc1ccc(Cl)c(Cl)c1)c1ccccc1NC(=O)C1CC=CCC1C(=O)O (stereo not given) | -7.21% [at 102 µM] (inactive) | –
Cc1ccc2nc(CNC(=O)c3ccccc3)[nH]c2c1 | -1.03% (inactive) | –
O=C1CCN(CCCc2ccccc2)CCN1CCO | -2.88% [at 102 µM] (inactive) | –
CC1=Nc2cc(C(=O)N3CCC(C)CC3)ccc2Sc2ccc(Cl)cc21 | -32.2% (inactive) | –

Compound | activity, negative = inhibition | Potency
COc1cc2ccccc2cc1C(=O)N1CCOCC1 | -27.4% [at 102 µM] (inactive) | –
CCN(CC)c1ccc(/C=N/NC(=O)CNC(=O)c2cccnc2)cc1 | -26.8% [at 102 µM] (inactive) | –
O=C(CCCn1c(SCC(=O)c2ccc(F)cc2)nc2ccccc2c1=O)NCc1ccco1 | 3.76% [at 102 µM] (inactive) | –
O=C(COC(=O)c1ccc(Oc2ccccc2)cc1)Nc1nnc(-c2ccccc2)o1 | 17.6% [at 12.7 µM] (inactive) | –
Cc1ccccc1NC(=S)N(CCCN1CCOCC1)Cc1cccs1 | 15% (inactive) | –
Cn1c(-c2ccco2)nc2cc3ccccc3cc21 | 8.95% [at 0.0925 µM] (inactive) | –
Cc1csc(Nc2ccc(Cl)cc2)[n+]1-c1ccc(Cl)cc1 | – | 20 µM (active)
CCC(=O)N1c2ccccc2CC1C(=O)N1CCN(c2cccc(OC)c2)CC1 (stereo not given) | 12.6% (inactive) | –
CC(=O)c1ccc(N2CCN(CC(=O)Nc3ccccc3N3CCOCC3)CC2)cc1 | -4.9% (inactive) | –
CSc1ncc(C(=O)NCc2ccccc2Cl)c(C(F)(F)F)n1 | -9.4% (inactive) | –
C[N+](C)(C)CCNC(=O)c1c(O)c2c([nH]c1=O)CCCC2 | – | 10 µM (active)
CCN(CC)S(=O)(=O)c1ccc(Cl)c(C(=O)NC(C)C(c2cccs2)N2CCCC2)c1 (stereo not given) | -26.8% [at 102 µM] (inactive) | –
COc1cc2c(cc1OC)C(/C=C/c1ccco1)=NCC2 | – | 50.1 µM (active)
Nc1nc(SCC(=O)NNc2c(Cl)cc(Cl)cc2Cl)n[nH]1 | – | 10 µM (active)
Cc1cccc(OCCNC(=O)CSc2ccc(C(F)(F)F)cc2[N+](=O)[O-])c1 | 5.94% (inactive) | –
Cn1c(=O)c2c(nc(SCC(=O)Nc3ccc(F)cc3)n2Cc2ccccc2)n(C)c1=O | 12.4% (inactive) | –
CCCC(=O)Nc1ccc(C(=O)NCCCn2ccnc2)cc1 | 19.1% (inactive) | –
Cc1ccc(NC(=O)c2c(NC(=O)CCC(=O)O)sc3c2CCCCC3)cc1 | – | 28.2 µM (active)
O=C(CCN1C(=O)C2C3CCC(C3)C2C1=O)Nc1ccc(Cl)cc1Cl (stereo not given) | -9.22% [at 102 µM] (inactive) | –
Cc1nn(C)c(C)c1NS(=O)(=O)c1ccc(OC(F)(F)F)cc1 | -1.93% [at 102 µM] (inactive) | –
Cc1cccc(N=C2SC(C)CN2C(=O)CN2C(=O)NC3(CCCC3)C2=O)c1 (stereo not given) | -1.2% [at 0.501 µM] (inactive) | –
CCC(c1nnnn1Cc1ccco1)N(Cc1cc2cc(OC)ccc2[nH]c1=O)C1CCCCC1 (stereo not given) | – | 3.16 µM (active)
COc1ccc(CNC(=O)c2ccc(NS(=O)(=O)c3ccc4[nH]c(=O)[nH]c4c3)cc2)cc1OC | 19.8% [at 12.7 µM] (inactive) | –

Reference: PubChem BioAssay AID504332 (National Center for Advancing Translational Sciences (NCATS), 2011)
